A number with no mark means an inactive call.
Test system: Vero E6 infected with SARS-CoV-2
Assay: inhibition of SARS-CoV-2 cytopathic effect; higher = more antiviral protection, active = above 15
Conditions: 48 h

SMILES	inhibition of SARS-CoV-2 cytopathic effect (1 nM) [%]	inhibition of SARS-CoV-2 cytopathic effect (8.33 nM) [%]	inhibition of SARS-CoV-2 cytopathic effect (100 nM) [%]	inhibition of SARS-CoV-2 cytopathic effect (833.33 nM) [%]	inhibition of SARS-CoV-2 cytopathic effect (10000 nM)
CCCCCCN(CCCCCC)C(=O)Cc1c(-c2ccc(F)cc2)[nH]c2ccccc12	5.1	3.61	3.88	0.72	-4.49%
Cc1cc(N)c2ccccc2[n+]1CCCCCCCCCC[n+]1c(C)cc(N)c2ccccc21 [dequalinium]	1.5	2.58	-2.33	-2.88	-3.48%
O=[N+]([O-])O[C@H]1CO[C@H]2[C@@H]1OC[C@H]2O[N+](=O)[O-] [isosorbide-dinitrate]	-1.2	2.2	2.2	1.87	3.34%
C[C@]12CCC(=O)C[C@@H]1CC[C@@H]1[C@@H]2CC[C@]2(C)[C@@H](O)CC[C@@H]12 [Dihydrotestosterone]	-0.75	-1.02	-1.92	-2.8	-3.3%
OC1(c2ccc(Cl)c(C(F)(F)F)c2)CCN(CCCC(c2ccc(F)cc2)c2ccc(F)cc2)CC1 [penfluridol]	-1.2	2.8	1.5	-2.41	33.9% (active)
Cc1c(N)nc([C@H](CC(N)=O)NC[C@H](N)C(N)=O)nc1C(=O)N[C@H](C(=O)N[C@H](C)[C@@H](O)[C@H](C)C(=O)N[C@H](C(=O)NCCc1nc(-c2nc(C(=O)NCCCNCCCCN)cs2)cs1)[C@@H](C)O)[C@@H](O[C@@H]1O[C@@H](CO)[C@@H](O)[C@H](O)[C@@H]1O[C@@H]1O[C@H](CO)[C@@H](O)[C@H](OC(N)=O)[C@@H]1O)c1cnc[nH]1 [bleomycetin]	5.02	-0.49	-7.1	-8.93	-22.7%
COc1cc(-c2ccc(=O)[nH]n2)ccc1OC(F)F [zardaverine]	0.13	1.54	0.67	0.7	2.13%
CCOc1cc(C(=O)Nc2ccc(Cl)c(-c3nc4ccccc4[nH]3)c2)cc(OCC)c1OCC	2.95	2.03	0.45	-3.49	4.29%
CC(C)(C)Cn1c(N)nc2ccc(-c3[nH]c(C(C)(C)C)nc3-c3ccc(F)cc3)nc21	2.2	-0.57	-1.43	11.8	55.2% (active)
Nc1ccn([C@@H]2O[C@H](CO)[C@@H](O)[C@@H]2O)c(=O)n1 [cytarabine]	-0.13	2.91	2.21	-1	-2.58%
NCCCCCC(=O)O [aminocaproic-acid]	-7.62	-2.22	1.68	1.01	-2.29%
CC(C)(S)C(N)C(=O)O (stereo in doubt) [penicillamine-(racemic)]	-0.3	-1.45	-0.335	-1.03	-0.18%
O=c1cc(N2CCOCC2)oc2c(-c3ccccc3)cccc12	-0.31	1.39	0.59	-1.92	-5.7%
CN(C)CCN(Cc1cccs1)c1ccccn1 [methapyrilene]	-0.83	-2.49	-1.39	-3.33	-1.68%
CCNC(=O)C[C@@H]1N=C(c2ccc(Cl)cc2)c2cc(OC)ccc2-n2c(C)nnc21	-1.97	-1.13	0.74	-0.08	-9.5%
Cc1cc(C(=O)Nc2cc(Oc3ccc4nc(NC(=O)C5CC5)cn4n3)ccc2C)n(C)n1	-0.96	-3.26	-4.84	-7.63	-4.87%
O=C(O)CNC(=O)c1ccccc1I [2-iodohippuric-acid]	3.32	2.66	0.05	0.88	0.58%
CC(=O)c1ccc2c(c1)C(=O)C1(CC1)O2 [spizofurone]	-4.51	5.43	0.26	0.65	2.1%
COc1cc(C(=O)NC2CCCNC2)cc(OC)c1OC (stereo not given) [troxipide]	0.11	-0.47	1.46	-0.19	2.03%
CCCCCCCCCCCCCCOc1ccc(C(=O)O)o1	-3.57	0.74	1.46	-0.07	2.73%

SMILES	inhibition of SARS-CoV-2 cytopathic effect (1 nM) [%]	inhibition of SARS-CoV-2 cytopathic effect (8.33 nM) [%]	inhibition of SARS-CoV-2 cytopathic effect (100 nM) [%]	inhibition of SARS-CoV-2 cytopathic effect (833.33 nM) [%]	inhibition of SARS-CoV-2 cytopathic effect (10000 nM)
O=c1sn(-c2cccc3ccccc23)c(=O)n1Cc1ccccc1 [tideglusib]	-1.59	-1.6	-1.32	0.87	-0.03%
CCCOC(C(=O)OC1CCN(C)CC1)(c1ccccc1)c1ccccc1 [propiverine]	0.57	1.63	0.85	-0.19	1.89%
Nc1ccn([C@H]2CO[C@@H](CO)S2)c(=O)n1 [apricitabine]	0.27	2.59	0.92	2.02	-3.28%
OC(CCN1CCCCC1)(c1ccccc1)C1CCCCC1 (stereo not given) [trihexyphenidyl]	-14.3	-7.63	-2.35	-9.38	-10.1%
CNC(=O)c1c(-c2ccc(F)cc2)oc2cc(N(CCO)S(C)(=O)=O)c(C3CC3)cc12 [nesbuvir]	0.34	0.12	0.33	-1.14	-3.08%
CC[C@@H](C)N(C)C(=O)c1cc2ccccc2c(-c2ccccc2Cl)n1	-0.84	0.72	-0.6	2.81	2.78%
NC(=O)c1nc(Nc2ccccc2)sc1NC(=O)C1CCCCC1	1.69	3.22	-0.11	-8.95	-4.1%
COCc1c(-c2ccc(NC(=O)Nc3cc(C(F)(F)F)ccc3F)c(F)c2)c2c(N)ncnn2c1CN1CCOCC1	-1.56	-1.94	-2.74	-0.39	-0.16%
Cc1nc2cnc3ccc(C#Cc4cccnc4)cc3c2n1-c1ccc(C(C)(C)C#N)cc1	-1.65	8.23	-1.48	-1.07	-1.26%
CCOC(=O)C1=C[C@]2(CC)CCCN3CCc4c(n1c1ccccc41)[C@@H]32 [vinpocetine]	-3.18	0.85	4.53	1.98	-1.06%
CCCCCCCC(=O)N[C@H](CN1CCCC1)[C@H](O)c1ccc2c(c1)OCCO2 [eliglustat]	3.28	2.4	-0.12	4.02	0.05%
CCCCc1ncc(/C=C(\Cc2cccs2)C(=O)O)n1Cc1ccc(C(=O)O)cc1 [eprosartan]	-1.35	-0.99	-0.35	-0.6	2.22%
Cn1c(COc2ccc(CC3SC(=O)NC3=O)cc2)nc2ccccc2c1=O (stereo not given) [balaglitazone]	-1.69	-0.56	-0.1	-2.45	-7.04%
CCc1cncnc1N1CCN(Cc2nc3cc(C(F)(F)F)ccc3[nH]2)CC1	1.34	-0.7	1.45	8.5	-4.66%
CCN(CC)CC#CCOC(=O)C(O)(c1ccccc1)C1CCCCC1 (stereo not given) [oxybutynin]	-1.83	-0.13	-0.11	0.84	8.9%
Cn1cc(C(=O)c2cccc3ccccc23)cc1C(=O)O [napirimus]	-0.4	-1.83	0.36	-1.9	1.11%
C#C[C@]1(O)CC[C@H]2[C@@H]3CCC4=CC(=O)CCC4=C3C=C[C@@]21CC [gestrinone]	1.67	0.8	4.87	3.58	5.58%
COC(=O)c1ccccc1O [methyl-salicylate]	0.7	2.86	2.42	-0.42	-3.74%
O=C(NC1(c2ccccc2)CC1)c1c(CN2CCC(N3CCCCC3)CC2)c(-c2cccc(C(F)(F)F)c2)nc2cc(Br)ccc12	1.74	3.71	1.73	-4.53	-13.1%

Reference: the supplement of paper PMC13380429
